The values that follow come from PubChem BioAssay (Tox21).

Experiment [1] is described as follows: A CellTox Green Cytotoxicity Assay to monitor cytotoxicity in HepG2 cells - 8 hour (AID 1224890). Also: nearly all actives have a fitted effect of over 45% in size. Put shortly:
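Cytotoxicity was tracked as dead-cell DNA fluorescence in HepG2 cells treated with test compounds at 37 C; each time-point value comes from one kinetic series spanning 0, 8, 16, 24, 32 and 40 h.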

A short description of experiment [2]: qHTS assay to identify small molecule antagonists of the estrogen receptor alpha (ER-alpha) signaling pathway using the BG1 cell line in the presence of 0.1 nM 17-beta-estradiol - cell viability counter screen (AID 1259241). Also: nearly all actives have a fitted effect of over 40% in size. Put shortly:
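VM7Luc4E2 cells (endogenous ER-alpha, 4×ERE-luciferase), hormone-starved 5 days in charcoal-stripped FBS, were treated with compounds plus 0.1 nM 17beta-estradiol for 22 hr at 37C; viability read in same wells as CellTiter-Fluor live-cell protease fluorescence.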
A general note: qHTS replaces the single test concentration by a dilution series.

Experiment [3] can be described thus: qHTS assay to identify small molecule antagonists of the androgen receptor (AR) signaling pathway using the MDA cell line in the presence of 0.5 nM R1881 - cell viability counter screen (AID 1259242). Also: nearly all actives have a fitted effect of over 45% in size. In a few lines:
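Cells seeded at 3,000/well and allowed 5 hr at 37C, 0% CO2 before compound transfer and R1881 (0.5 nM final) addition; 16 hr later, live-cell protease fluorescence indicated cytotoxicity.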

Experiment [4] has as its target Estrogen receptor (Homo sapiens) (UniProt P03372). In words: qHTS assay to identify small molecule antagonists of the estrogen receptor alpha (ER-alpha) signaling pathway using the BG1 cell line in the presence of 0.1 nM 17-beta-estradiol (AID 1259244). Also: nearly all actives have a fitted effect of over 50% in size. In a few lines: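 Luciferase signal from VM7Luc4E2 ERE-reporter cells, co-dosed with test compound and 0.1 nM final 17beta-estradiol for 22 h, read with ONE-Glo.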

Experiment [5] is described as follows: qHTS assay to identify small molecule phospholipidosis (PLD) inducers (AID 1259344; active = well fitted curve in the direction sought with a large enough effect; an effect the other way counts as inactive or inconclusive). Put shortly:
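Read-out is LipidTOX Red fluorescence (ex 595/em 615) imaged in HepG2 cells after 24 h compound exposure at 37 C, with Hoechst nuclear counterstain (ex 352/em 461) allowing per-cell normalisation.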

Experiment [6] in a line: qHTS assay to identify small molecule HDAC inhibitors (AID 1259364).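 Also: wild-type HCT-116 cells with endogenous class I/II HDAC activity; top concentration of the series differs between compounds; nearly all actives have a fitted effect of over 45% in size.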 In a few lines: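 HCT-116 wt cells, 1,500/well, overnight attach. Compounds (DMSO) 2 h, 37 °C. HDAC-Glo I/II, 30 min RT. Luminescence.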
Experiment [7] is described as follows: qHTS assay to identify small molecule HDAC inhibitors - cell viability counter screen (AID 1259365). Also: series mostly up to about 92 µM; nearly all actives have a fitted effect of over 50% in size. Put shortly:
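Wild-type HCT-116 cells were seeded at 1,500 per well, incubated overnight at 37 C, then exposed to compounds in DMSO for 2hr. Viability was read by CellTiter-Glo luminescence after 30min at room temperature.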

The nature of experiment [8]: qHTS assay to identify small molecule agonists of the sonic hedgehog signaling (Shh) pathway - cell viability counter screen (AID 1259366). Also: nearly all actives have a fitted effect of over 50% in size. Put shortly: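 NIH/3T3-derived 3T3 Gli1-Luc cells (stable Gli1-responsive firefly luciferase reporter) were seeded, rested 4 hr at 37 C/5% CO2, then exposed to compounds in DMSO for 24 hr; viability was read by CellTiter-Fluor fluorescence in the same wells.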

Experiment [9] in a line: qHTS assay to identify small molecule antagonists of the sonic hedgehog signaling (Shh) pathway - cell viability counter screen (AID 1259367). Also: nearly all actives have a fitted effect of over 55% in size. Also: potency is read from the fitted curve at half-maximal effect. In a few lines:
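Fluorescence read-out (CellTiter-Fluor, 1 hr at 37C) taken after 23 hr compound treatment of 3T3 Gli1-Luc cells stimulated with conditioned medium. Cells were seeded at 2,000 per well and pre-incubated 4 hr.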

A short description of experiment [10]: qHTS assay to identify small molecule agonists of the sonic hedgehog signaling (Shh) pathway (AID 1259368; calls by dose curve; also: series mostly up to about 92 µM; nearly all actives have a fitted effect of over 15% in size). Put shortly:
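Following a 24 hr incubation with DMSO-dissolved compounds at 37 C, 5% CO2, Gli1-Luc NIH/3T3-derived cells received luciferase reagent for 30 min at room temperature prior to luminescence measurement.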

Experiment [11] is described as follows: qHTS assay to identify small molecule antagonists of the sonic hedgehog signaling (Shh) pathway (AID 1259369; calls by dose curve; also: nearly all actives have a fitted effect of over 45% in size; also: potency is read from the fitted curve at half-maximal effect). In a few lines: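 Read-out is luminescence from a firefly luciferase gene controlled by the Gli1 response element, in 3T3Gli1-Luc cells pre-incubated 4hr then exposed to compounds and conditioned medium for 24hr.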
For experiment [12], the target named is Estrogen receptor beta (Homo sapiens) (UniProt Q92731). As to the kind of experiment: qHTS assay to identify small molecule agonists of the estrogen receptor beta (ER-beta) signaling pathway (AID 1259377; active = well fitted activation curve with a large enough effect in the signal ratio in the repeat runs, not every such curve was filed as active; the % refers to the signal ratio). Put shortly:
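ER-beta-UAS-bla HEK293T (GripTite) cells carrying a UAS-driven beta-lactamase reporter, in medium with 2% charcoal-stripped FBS, were exposed to compounds for 16 hr at 37C; LiveBLAzer B/G FRET substrate was then added and fluorescence read after 2 hours at room temperature.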

The target is the same in experiment [13]. As to the kind of experiment: qHTS assay to identify small molecule antagonists of the estrogen receptor beta (ER-beta) signaling pathway (AID 1259378; active = well fitted inhibition curve with a large enough effect in the signal ratio in the repeat runs, not every such curve was filed as active; the % refers to the signal ratio). Put shortly: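 ER-beta-UAS-bla HEK293T cells in 2% charcoal-stripped FBS medium treated with compound plus 1nM final 17-beta-estradiol for 16 hr at 37C. Beta-lactamase reporter read by FRET substrate fluorescence after 2 hours at room temperature.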

Experiment [14] is described as follows: qHTS assay to identify small molecule agonists of the androgen receptor (AR) signaling pathway in the presence of an antagonist - cell viability counter screen (AID 1259379).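 Also: MDA-kb2 human breast cancer cells carrying an MMTV luciferase reporter; series mostly up to about 92 µM; nearly all actives have a fitted effect of over 25% in size.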 Put shortly: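 Each compound was tested at 15 concentrations on MDA-kb2 cells in the presence of 3.0uM nilutamide. Viability was measured by CellTiter-Fluor fluorescence after a 16 hr incubation at 37C in a CO2-free atmosphere.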

Experiment [15] in a line: qHTS assay to identify small molecule agonists of the estrogen receptor beta (ER-beta) signaling pathway - cell viability counter screen (AID 1259380). Also: nearly all actives have a fitted effect of over 30% in size. Put shortly:
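Compounds dissolved in DMSO were pin-transferred onto ER-beta-UAS-bla HEK293T cells that had settled 6 hr, and exposure ran 16 hr at 37C. Following the reporter read, CellTiter-Glo luminescence after 30 min at room temperature indicated cytotoxicity.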

Experiment [16] in a line: qHTS assay to identify small molecule antagonists of the estrogen receptor beta (ER-beta) signaling pathway - cell viability counter screen (AID 1259382). Also: series mostly up to about 92 µM; nearly all actives have a fitted effect of over 55% in size. In a few lines:
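CellTiter-Glo ATP luminescence measured after the LiveBLAzer read in the same wells; ER-beta-UAS-bla HEK293T cells, 16 hr compound treatment with 1nM 17-beta-estradiol agonist at 37C, 5% CO2.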

The target of experiment [17] is Estrogen receptor (Homo sapiens) (UniProt P03372). In words: qHTS assay to identify small molecule agonists of the estrogen receptor alpha (ER-alpha) signaling pathway in the presence of an antagonist (AID 1259383; calls by dose curve; also: top concentration of the series differs between compounds; nearly all actives have a fitted effect of over 15% in size). Put shortly: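 Luminescent ERE-luciferase reporter, VM7Luc4E2 cells (endogenous ER-alpha); 10.0nM ICI-182,780 final; 15-point compound titration; 22hr at 37C; ONE-Glo, 30min RT.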
Sequence of Estrogen receptor (Homo sapiens) (P03372 whole entry, looked up): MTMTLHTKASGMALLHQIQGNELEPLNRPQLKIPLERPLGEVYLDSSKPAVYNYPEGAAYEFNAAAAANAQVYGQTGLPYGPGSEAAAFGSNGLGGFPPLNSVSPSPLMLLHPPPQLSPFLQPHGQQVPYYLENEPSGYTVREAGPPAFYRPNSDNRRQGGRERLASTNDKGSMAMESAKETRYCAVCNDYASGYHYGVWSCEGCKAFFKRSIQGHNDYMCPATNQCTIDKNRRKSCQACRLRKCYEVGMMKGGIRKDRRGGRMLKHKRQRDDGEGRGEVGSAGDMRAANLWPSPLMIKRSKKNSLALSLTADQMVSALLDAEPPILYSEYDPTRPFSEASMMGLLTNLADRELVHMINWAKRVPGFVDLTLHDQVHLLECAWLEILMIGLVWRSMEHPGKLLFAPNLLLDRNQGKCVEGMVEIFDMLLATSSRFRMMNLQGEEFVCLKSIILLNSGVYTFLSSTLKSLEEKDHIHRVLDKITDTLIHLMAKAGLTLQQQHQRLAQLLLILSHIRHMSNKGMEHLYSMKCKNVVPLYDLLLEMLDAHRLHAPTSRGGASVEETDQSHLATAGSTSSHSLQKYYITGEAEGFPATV

The nature of experiment [18]: qHTS assay to identify small molecule agonists or antagonists of the thyroid stimulating hormone receptor (TSHR) signaling pathway - wild type cell line counter screen (AID 1259384; calls by dose curve). In a few lines: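 Wild-type Hek293 cells, 800/well, 18 h at 37C, then compound with Ro20-1724 for 30 min RT. cAMP by HTRF (cAMP-d2/anti-cAMP cryptate), 1 h RT, fluorescence read. 15 concentrations, triplicates.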

Experiment [19] addresses Androgen receptor (Homo sapiens) (UniProt P10275). As to the kind of experiment: qHTS assay to identify small molecule antagonists of the androgen receptor (AR) signaling pathway using the MDA cell line in the presence of 0.5 nM R1881 (AID 1259243). Also: nearly all actives have a fitted effect of over 50% in size. In a few lines: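 Luminescence from an AR/GR-responsive MMTV-luciferase construct in MDA-kb2 breast carcinoma cells, read 30 min after ONE-Glo, following 16 hr co-treatment with compounds and 0.5 nM R1881.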

For experiment [20] the target is unchanged. As to the kind of experiment: qHTS assay to identify small molecule agonists of the androgen receptor (AR) signaling pathway in the presence of an antagonist (AID 1259381; calls by dose curve; also: nearly all actives have a fitted effect of over 15% in size). In a few lines:
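Plated MDA-kb2 cells (3,000/well) were pre-incubated 5hr, given nilutamide (3.0uM final) or buffer, then dosed with compounds in DMSO at 15 concentrations. Luciferase activity was quantified by luminescence after 16hr at 37C.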

“And” between values parts separate entries of the source, which are not always exact repeats. Equal entries are not always repeated. Inconclusive results are not listed. Some compounds were tested as several samples or in several runs, with calls that do not always agree. The source made the active and inactive calls. Unless noted, calls follow the shape of the dose curve; as a rule, active = well fitted curve in the direction sought with a large enough effect in the repeat runs; inconclusive = weak or mixed curves; inactive = no such curve, though single readings can be large; an effect the other way counts as inactive or inconclusive.

Sequence of Androgen receptor (Homo sapiens) (P10275 whole entry, looked up): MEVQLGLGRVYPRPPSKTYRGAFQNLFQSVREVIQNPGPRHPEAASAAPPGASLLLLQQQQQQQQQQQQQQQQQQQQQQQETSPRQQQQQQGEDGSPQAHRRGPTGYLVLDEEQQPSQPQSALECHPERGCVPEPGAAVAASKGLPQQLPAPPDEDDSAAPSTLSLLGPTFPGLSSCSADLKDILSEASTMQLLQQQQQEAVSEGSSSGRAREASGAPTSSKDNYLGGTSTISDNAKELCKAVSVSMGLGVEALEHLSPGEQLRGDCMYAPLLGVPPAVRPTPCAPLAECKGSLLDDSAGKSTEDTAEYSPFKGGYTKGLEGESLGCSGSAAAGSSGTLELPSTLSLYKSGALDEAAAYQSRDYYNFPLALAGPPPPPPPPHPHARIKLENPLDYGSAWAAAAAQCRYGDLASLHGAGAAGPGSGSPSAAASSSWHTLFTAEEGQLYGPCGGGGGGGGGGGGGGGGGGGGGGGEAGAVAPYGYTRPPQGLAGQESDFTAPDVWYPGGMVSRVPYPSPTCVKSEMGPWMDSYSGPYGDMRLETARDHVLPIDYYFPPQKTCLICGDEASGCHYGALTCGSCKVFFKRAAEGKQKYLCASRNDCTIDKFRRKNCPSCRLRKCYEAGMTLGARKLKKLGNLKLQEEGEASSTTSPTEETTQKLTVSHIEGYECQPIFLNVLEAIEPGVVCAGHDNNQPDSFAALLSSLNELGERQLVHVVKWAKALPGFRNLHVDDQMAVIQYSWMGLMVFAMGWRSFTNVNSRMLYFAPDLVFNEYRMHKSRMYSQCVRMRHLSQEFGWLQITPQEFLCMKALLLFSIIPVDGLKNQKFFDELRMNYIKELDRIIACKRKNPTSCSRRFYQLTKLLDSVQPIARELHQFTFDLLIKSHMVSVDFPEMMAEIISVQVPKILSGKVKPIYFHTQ
Sequence of Estrogen receptor beta (Homo sapiens) (Q92731 whole entry, looked up): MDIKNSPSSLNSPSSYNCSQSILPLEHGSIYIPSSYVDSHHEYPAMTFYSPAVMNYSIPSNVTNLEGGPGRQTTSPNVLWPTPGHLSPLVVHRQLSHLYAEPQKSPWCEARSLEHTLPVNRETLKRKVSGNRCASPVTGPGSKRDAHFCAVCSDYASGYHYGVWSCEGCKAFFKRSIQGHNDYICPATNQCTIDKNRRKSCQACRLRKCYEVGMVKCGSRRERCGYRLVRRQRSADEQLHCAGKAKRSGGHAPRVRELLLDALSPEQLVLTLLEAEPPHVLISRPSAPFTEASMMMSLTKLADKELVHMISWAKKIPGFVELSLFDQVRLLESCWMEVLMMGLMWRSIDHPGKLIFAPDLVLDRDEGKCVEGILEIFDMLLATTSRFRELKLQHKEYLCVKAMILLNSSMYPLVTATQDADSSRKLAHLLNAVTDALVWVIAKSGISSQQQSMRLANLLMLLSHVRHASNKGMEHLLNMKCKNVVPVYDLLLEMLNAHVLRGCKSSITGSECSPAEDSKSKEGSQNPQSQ

`O=c1cc[nH]c(=S)[nH]1`: the Potency result in experiment [1], in [2], in experiment [3], in experiment [4], in [6] and in experiment [8] was “inactive” each time. Besides, the Potency result in experiment [9], in experiment [11], in [13], in experiment [14], in [15] and in experiment [16] was “inactive” in each case. Further, the Potency entry in experiment [17] is “inactive”. For the same compound, the call in experiment [5], in [7], in experiment [10], in experiment [12] and in experiment [18] was inactive.

For `O=C(O)C(=O)O`, the Potency entry in experiment [1], in [2], in [3], in [6], in [8] and in experiment [9] was “inactive” in each case. Besides, the Potency entry in experiment [14], in experiment [15] and in experiment [16] was “inactive” in each case. Moreover, the compound was called inactive in [7], in [10] and in experiment [18]. Also, the Potency result in experiment [11] is “inactive and 1.22 µM (active)”.

With `NC(N)=O`, the Potency result in experiment [1], in experiment [2], in [3], in [4], in experiment [6] and in experiment [13] was “inactive” each time. Besides, the Potency result in [14], in experiment [15], in [16] and in experiment [17] was “inactive” each time. The call in [5], in [7], in experiment [10], in experiment [12] and in experiment [18] was inactive. Also, the Potency in [9] was 16.3 µM (active) and inactive; in experiment [11] it was 7.28 µM (active) and inactive and 68.6 µM (active).

Take `OC(Cn1cncn1)(Cn1cncn1)c1ccc(F)cc1F`: the Potency result in experiment [1], in experiment [2], in experiment [3], in experiment [4], in [6] and in experiment [9] was “inactive” each time. The Potency entry in [11], in experiment [13], in experiment [14], in [15] and in experiment [17] was “inactive” throughout. Moreover, the compound was classed as inactive in experiment [5], in experiment [7], in [10], in [12] and in experiment [18].

`CC(C)(Oc1ccc(C2CC2(Cl)Cl)cc1)C(=O)O` (configuration not stated): the Potency result in experiment [1], in experiment [2], in experiment [3], in [19], in [4] and in experiment [6] was “inactive” in each case. The Potency entry in experiment [9], in experiment [11], in experiment [13], in experiment [14], in experiment [15] and in [20] was “inactive” in each case. Also, the Potency entry in experiment [16] and in experiment [17] was “inactive” in each case. The result in experiment [5], in experiment [7], in [10], in experiment [12] and in experiment [18] was inactive.

With `C1N2CN3CN1CN(C2)C3`, the Potency result in experiment [1], in experiment [2], in experiment [3], in experiment [19], in experiment [6] and in experiment [9] was “inactive” each time. Besides, the Potency entry in experiment [11], in experiment [13], in experiment [14], in experiment [15] and in experiment [20] was “inactive” each time. The outcome in [5], in experiment [7], in [10], in experiment [12] and in experiment [18] was inactive.

As to `O=C1NC(=O)c2ccccc21`, the Potency entry in experiment [1], in experiment [2], in experiment [3], in experiment [6], in experiment [9] and in experiment [11] was “inactive” each time. The Potency result in experiment [14] and in experiment [15] was “inactive” throughout. Further, the call in [7], in [10] and in [18] was inactive.

`CCCCC(CC)COC(=O)/C=C/c1ccc(OC)cc1` (configuration not stated): the Potency entry in experiment [2], in [3], in [19], in experiment [4], in [6] and in experiment [8] was “inactive” in each case. Moreover, the Potency entry in [9], in experiment [11], in experiment [14], in experiment [15], in experiment [20] and in [16] was “inactive” throughout. The Potency result in [17] is “inactive”. Further, the outcome in experiment [5], in experiment [7], in experiment [10] and in experiment [18] was inactive.
